# Screening data deposited in PubChem BioAssay by National Center for Advancing Translational Sciences (NCATS).
# Integrin act MD – activates integrin-mediated alleviation for muscular dystrophy; alpha7betagal myoblasts, beta-gal FDG fluorescence, 48 h; Potency, µM (titrated, usually from 38.3 µM), usual class: activators; 350,000 tested, 0.064% active; AID 624291; note: nearly all actives have a fitted effect of over 60% in size
#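 alpha7betagal+/- myoblasts (passage 13, 250/well) treated 48 h at 37C with compounds at 1:260 dilution of DMSO stock. Lysed, then beta-galactosidase activity read as FDG fluorescence (ex 480/em 540) after 30 min, with pre-read for autofluorescence.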
# TCR act – activators of T cell receptors; primary human leukocytes, anti-CD3, IL-2 HTRF, 48 h; Potency, µM (top dose mostly 9.22 µM), hits mostly activators; 330,000 tested, under 10 active; AID 504894
#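 Compounds are tested in HTS on primary human leukocytes co-incubated with a-CD3 beads for 48 hr. IL-2 output is measured by time-resolved FRET.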
# IL2 activator – activators of IL-2; IL-2 activation reporter assay, cell-based qHTS; stimulated with anti-CD3/CD4/CD28 beads; in transgenic mouse T cells; AID 652025; activation, % (series mostly up to about 46 µM); 360,000 tested, 0.065% active; in the data active = activation above about 50%; inconclusive = mostly about 30% to 49%
#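 Readout: EGFP and DsRed signals by fluorescent plate cytometry. Unstimulated transgenic mouse T cells received compound 60 min before antibody-bead stimulation, then incubated 18 h at 37 degrees C.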
# AT treatment – candidate therapy for ataxia-telangiectasia | Potency, µM (series often up to 57.5 µM), most hits filed as activators | F2112 A-T fibroblasts, KAP-1 phosphorylation AlphaLISA; neocarzinostatin DNA damage 30 min before lysis | 320,000 tested, 0.19% active; note: nearly all actives have a fitted effect of over 45% in size
#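 ATM-like activity read as KAP-1 phosphorylation via AlphaLISA donor/acceptor antibody pairs after lysis and 6 hr at 25C. Cells were ATM-null patient fibroblasts (F2112, hTERT), dosed 60 min, then exposed to the DSB inducer NCS for 30 min.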
# Tb PFK inh – inhibitors of T. brucei phosphofructokinase | AID 485367 | O15648 | 330,000 tested, 0.17% active | Potency, µM (highest dose often 57.5 µM), most hits filed as inhibitors | T. brucei PFK, ADP-Glo luminescence; note: nearly all actives have a fitted effect of over 60% in size
# Target sequence (O15648 whole entry, looked up): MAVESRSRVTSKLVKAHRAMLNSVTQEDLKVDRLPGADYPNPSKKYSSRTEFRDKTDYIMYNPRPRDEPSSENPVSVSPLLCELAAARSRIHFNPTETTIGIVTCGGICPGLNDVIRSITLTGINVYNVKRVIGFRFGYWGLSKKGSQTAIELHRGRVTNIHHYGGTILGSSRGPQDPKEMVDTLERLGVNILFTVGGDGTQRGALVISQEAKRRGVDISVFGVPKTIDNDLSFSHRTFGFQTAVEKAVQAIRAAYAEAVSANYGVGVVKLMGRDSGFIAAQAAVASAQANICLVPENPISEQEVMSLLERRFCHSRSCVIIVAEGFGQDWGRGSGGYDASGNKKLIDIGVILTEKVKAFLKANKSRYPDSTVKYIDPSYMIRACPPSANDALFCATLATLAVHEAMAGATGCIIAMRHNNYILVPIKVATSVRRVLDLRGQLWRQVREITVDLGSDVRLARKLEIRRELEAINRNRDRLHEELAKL
#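 In TEA buffer at pH 8.0 with 5 mM MgCl2, enzyme (1.25 nM) converted F6P (0.5 mM) and ATP (0.1 mM) for 45 min at room temperature. ADP product was read by luciferase luminescence.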
# PKM2 activator – PKM2 (human) enzyme activation. P14618. purified PKM2, Kinase-Glo ATP luminescence, activation; response scale: 0% is enzyme alone, no compound. Potency, µM (highest dose often 57.5 µM), actives largely listed as activators. 260,000 tested, 0.34% active. AID 1631; note: nearly all actives have a fitted effect of over 55% in size
#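 Purified hPK-M2 (>95%) run at intermediate activity with 0.1 mM ADP and 0.5 mM PEP in 50 mM imidazole pH 7.2, KCl, MgCl2; 1 h room temperature. ATP formed read by Kinase-Glo luminescence; normalized to uninhibited and no-enzyme controls.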
# Numbers stand for hits; . = inactive; ? = inconclusive; / = no result shown; [ ] = remark or other dose. An excerpt weighted towards active compounds, which were near 0.69% of everything screened. Unless noted, calls come from the whole dose curve; as a rule, active = well fitted curve in the direction sought with a large enough effect; inconclusive = small, poorly fitted or top-dose-only effect, or another doubt; inactive = no such curve, though single readings can be large; an effect the other way counts as inactive or inconclusive.
SMILES,Integrin act MD,TCR act,IL2 activator,AT treatment,Tb PFK inh,PKM2 activator
CCOC(=O)N1CCC(N2C(=O)c3ccccc3C2Nc2ccc3c(C)cc(=O)oc3c2)CC1 (configuration not stated),.,.,.,40µM,.,.
COc1ccc(C(=O)N2c3ccccc3C=CC2C#N)cc1 (configuration not stated),.,.,.,.,.,.
COC(=O)N=Nc1c(O)n(Cc2ccccc2)c2ccccc12,.,.,.,25µM,.,.
O=C(NCc1ccccc1Cl)C1CCN(S(=O)(=O)c2cccs2)CC1,.,.,.,.,?,10µM
O=C(CNS(=O)(=O)c1cccs1)N1CCN(c2ccccn2)CC1,.,.,.,.,.,22.4µM
COC(=O)c1ccc(C(NC(=O)OCc2ccccc2)/C(=C/[C@@H](C)C(=O)NCc2ccc(S(C)(=O)=O)cc2)c2cccnc2)cc1 (some centres not stated),/,/,/,/,/,.
COc1ccccc1COC(=O)N/C=C/c1ccco1,.,.,.,.,.,18µM
COc1cccc(NC(=O)Cc2ccccc2)c1,.,.,.,.,.,.
NS(=O)(=O)c1ccc(N2N=C(c3ccc(Br)cc3)CC2c2ccc(F)cc2)cc1 (configuration not stated),.,.,.,40µM,.,.
COC/C=C/C1=CC2=CC(=O)C(C)(OC(=O)c3cnc4ccccc4n3)C(=O)C2=CN1c1ccccc1 (configuration not stated),.,.,.,.,.,.[11.5 µM]
CC(=O)c1ccc(-n2c(CCC(=O)O)ccc2-c2cccs2)cc1,.,.,.,.,?,?
O=C(Cc1ccccc1)NC1CCN(S(=O)(=O)c2ccc(C(=O)O)cc2)CC1,.,.,.,.,.,.
CCc1c2c(nc3cccc(OC)c13)OC(CC)C2 (configuration not stated),/,/,/,/,/,.
Cc1ccc(Cl)c2c(N=Nc3ccccc3)c(O)[nH]c12,.,/,169.5,.,.,.[11.5 µM]
Cc1ccc(/C=N/NC(=O)Cn2nnc(N)n2)cc1,.,.,.,25.1µM,.,.
NC(=O)c1nsc(C(=O)N(c2ccccc2)C(C(=O)NCc2ccc(F)cc2)c2ccc(O)cc2)c1N (configuration not stated),2.24µM,.,.,.,.,.
COc1ccc(OC)c(-c2csc(NC(=O)COC(=O)C3CCC3)n2)c1,.,.,.,.,.,/
CC(=O)OCC1C2CC[C@H]3C(OCc4ccc(F)cc4C(F)(F)F)OC[C@]4(C)[C@H]3C2=C(CN4C(=O)OC(C)(C)C)[C@H](C)C1COC(C)=O (some centres not stated),/,/,/,/,/,.
Cc1ccc(SCCC(=O)N2CCN(S(=O)(=O)c3ccccc3)CC2)cc1,?,.,.,.,.,/
CCCn1c(-c2ccc(F)cc2)nc2c(NC(C)CCCN(CC)CC)nc(C)nc21 (configuration not stated),/,/,/,/,/,.
COc1cccc(C(=O)NCCN2C(=O)S/C(=C/c3cccs3)C2=O)c1OC,.,/,.,.,.,.
C=CCn1c(COc2ccc(Cl)cc2)nnc1SCc1ccc(C#N)cc1,11µM,/,.,.,.,.
COC(=O)c1ccc(CSc2cc(C)c3ccccc3n2)o1,.,.,.,32µM,.,/
CCn1nc(NC(=O)c2ccccc2)c2cc3cccc(C)c3nc21,.,.,.,22.4µM,.,.
O=c1oc2ccccc2cc1-c1nc2c(s1)CCc1ccccc1-2,.,.,?,.,.,.
SMILES,Integrin act MD,TCR act,IL2 activator,AT treatment,Tb PFK inh,PKM2 activator
CCCCC(=O)NC(=S)Nc1ccccc1N1CCCCC1,.,.,.,.,.,.
O=C(NC1CCCC1)c1ccc(CS(=O)(=O)Cc2ccccc2F)o1,4.47µM,.,.,.,.,/
O=C1CC(c2ccco2)CC2=C1C(c1ccccc1)n1nc(C(F)(F)F)nc1N2 (configuration not stated),.,.,.,/,.,4.5µM
Cc1ccc(-n2c(SCC(=O)NCc3ccco3)nc3nc4c(cc3c2=O)COC(C)(C)C4)cc1,.,.,.,?,.,14µM
O=C1CC(Cc2ccccc2)C(=O)N1Cc1ccco1 (configuration not stated),.,.,.,.,.,28.2µM
N#C[C@H]1[C@H](c2ccccc2)[C@](C#N)(C(=O)c2ccccc2)[C@@H]2C=Cc3ccccc3N21,/,/,/,16µM,.,.
Cc1ccc(CN(C)S(=O)(=O)c2c(C)noc2/C=C/N(C)C)cc1,.,.,.,?,.,.[0.46 µM]
COc1ccc(NCc2ccc([N+](=O)[O-])s2)c(OC)c1,.,.,.,.,.,.
COC(=O)[C@@H]1C[C@H]2CC[C@H](O)C[C@H]2N1Cc1ccc(N2CCOCC2)cc1,/,/,/,/,/,.
C=CCN1c2ccccc2[C@]23C[C@@H](C(=O)OC)N(S(=O)(=O)c4ccc(C)cc4)C2=NC(C(=O)OC)=C(C(=O)OC)[C@H]13,/,/,/,/,/,.[11.5 µM]
NC(=S)NNC(=O)Nc1ccc(Cl)c(Cl)c1,.,.,.,.,17µM,.
Clc1ccc(N2O[C@H]3C=C[C@@H]2C3)nc1,/,/,.,/,/,/
Cc1cc(=O)oc2cc(NS(=O)(=O)c3ccccc3)ccc12,.,.,.,.,.,15.8µM
Cc1ccc(-c2nnc(SCC(=O)N/N=C/c3ccccc3C(=O)O)n2-c2ccc(Cl)cc2)cc1,.,.,.,.,.,28.2µM
CC(C)n1cc(/C=C/c2cc[n+](C)cc2)c2ccccc21,.,.,294.7,.,.,.
Cc1cccc(Cn2c(SCC(=O)Nc3ccccc3)nc3c2c(=O)[nH]c(=O)n3C)c1,.,.,.,.,.,1.4µM
O=C(COC(=O)CNC(=O)c1ccc([N+](=O)[O-])o1)Nc1ncc(C(F)(F)F)cc1Cl,.,.,.,22µM,.,/
Cc1cccn(Cc2c(F)cccc2Cl)c1=O,.,.,.,.,.,31.6µM
COC(=O)CC1c2ccccc2C=C(C2CC2)N1C(=O)OC (configuration not stated),/,/,/,/,/,.[11.5 µM]
c1ccc(CCc2ccccc2-c2nc(-c3cccnc3)no2)cc1,.,.,.,39.8µM,.,.
